Among the data in PubChem BioAssay (Tox21) are Potency values, retold here.

Where “and” joins values, the source holds several entries; their conditions need not be identical. Identical values can stand only once. Inconclusive results are not listed. A structure can be active in one record and inactive in another. Calls of active or inactive are those of the source. Unless noted, calls come from the whole dose curve; as a rule, active = well fitted curve in the direction sought with a large enough effect in the repeat runs; inconclusive = weak or mixed curves; inactive = no such curve, though single readings can be large; an effect the other way counts as inactive or inconclusive.

Test [1] in a line: qHTS assay to identify small molecule antagonists of the estrogen related receptor (ERR) signaling pathway from Tox21 library - cell viability counter screen (AID 1224834). Note: nearly all actives have a fitted effect of over 30% in size. Note: potency is the fitted concentration of half-maximal effect. Put shortly:
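Compounds in DMSO were pinned onto ERR cells that had been incubated for 6 h, and the plates were held at 37 C for 17.5 h. CellTiter-Fluor reagent was then added and fluorescence was measured after 30 min.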

Test [2] has as its target Luciferin 4-monooxygenase (Photinus pyralis) (UniProt P08659). In words: qHTS assay to identify small molecule inhibitors of firefly luciferase (AID 1224835). Note: nearly all actives have a fitted effect of over 25% in size. Note: potency is the fitted concentration of half-maximal effect. The gist of the method: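 Inhibition of purified Photinus luciferase is measured by luminescence. Substrate levels (D-luciferin, ATP) sit at their KM values. Each compound is tested in a concentration series.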
(Quantitative high-throughput screening tests each substance at several concentrations.)

Test [3] can be described thus: qHTS assay to identify small molecule agonists of the constitutive androstane receptor (CAR) signaling pathway - cell viability counter screen (AID 1224836). Note: nearly all actives have a fitted effect of over 45% in size. Note: potency is the fitted concentration of half-maximal effect. The gist of the method: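 Double-stable HepG2 hepatoma cells (hCAR plus CYP2B6-2.2kb) are treated for 23 h at 37 C with test compounds in 15-point concentration series. PK11195 at 0.75 uM final is co-added. Cell viability is quantified by CellTiter-Fluor.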

Test [4] in a line: qHTS assay to identify small molecule antagonists of the constitutive androstane receptor (CAR) signaling pathway - cell viability counter screen (AID 1224837). Note: series mostly up to about 92 µM; nearly all actives have a fitted effect of over 45% in size. The gist of the method: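 Cells are seeded, rested 4 hr at 37 C/5% CO2, dosed with compound (15-point series) and 50 nM CITCO, incubated a further 23 hr, and then CellTiter-Fluor reagent is added before fluorescence is read. The line is HepG2 with stable hCAR and CYP2B6-2.2kb.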

Test [5] deals with Nuclear receptor subfamily 1 group I member 3 (Homo sapiens) (UniProt Q14994). As to the kind of experiment: qHTS assay to identify small molecule antagonists of the constitutive androstane receptor (CAR) signaling pathway (AID 1224838).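 Note: HepG2 cells stably expressing hCAR with CYP2B6 luciferase reporter stimulated by CITCO; nearly all actives have a fitted effect of over 40% in size.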 Note: potency is the fitted concentration of half-maximal effect. Put shortly:
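Luminescence from a CYP2B6-2.2kb promoter reporter in hCAR-expressing HepG2 cells reflects CAR signaling. Cells received compounds at 15 concentrations and 50 nM CITCO (final), then incubated 24 h at 37 C/5% CO2.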

Test [6] shares this target. As to the kind of experiment: qHTS assay to identify small molecule agonists of the constitutive androstane receptor (CAR) signaling pathway (AID 1224839). Note: nearly all actives have a fitted effect of over 15% in size. Note: potency is the fitted concentration of half-maximal effect. The gist of the method:
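Readout: firefly luciferase luminescence via ONE-Glo. System: HepG2 double-stable for hCAR and CYP2B6-2.2kb. Conditions: 15-point compound titration, PK11195 at 0.75 uM final, 24 h incubation.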

Test [7] in a line: qHTS assay to identify small molecule antagonists of the estrogen related receptor signaling pathway with the pleiotropic PPARgamma coactivator (PGC) from Tox21 10K library - cell viability counter screen (AID 1224840; active = well fitted cell-killing curve with a large enough effect in the repeat runs, not every such curve was filed as active; note: nearly all actives have a fitted effect of over 40% in size; note: potency is the fitted concentration of half-maximal effect). The gist of the method:
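Cell viability is measured by CellTiter-Fluor fluorescence in PGC/ERR cells that receive compounds after a 6-hour attachment period and are then incubated 17.5 hours at 37 C.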

Test [8] addresses Thyrotropin receptor (Homo sapiens) (UniProt P16473). As to the kind of experiment: qHTS assay to identify small molecule agonists of the thyroid stimulating hormone receptor (TSHR) signaling pathway (AID 1224843; calls by dose curve; note: nearly all actives have a fitted effect of over 45% in size; note: potency is the fitted concentration of half-maximal effect). Put shortly:
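Agonist activity read as cAMP rise via d2/cryptate HTRF competition, 1 h room-temperature detection, in HEK293 cells expressing TSHR. Fifteen-point titrations, each run in triplicate, with a 30 min room-temperature incubation beforehand.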

Test [9] can be described thus: qHTS assay to identify small molecule agonists of the hypoxia (HIF-1) signaling pathway - cell viability counter screen (AID 1224844; calls by dose curve; note: nearly all actives have a fitted effect of over 50% in size; note: potency is the fitted concentration of half-maximal effect). The gist of the method: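 Viability counter screen: HRE-bla ME-180 cells plated 5 hrs before compound addition, treated 17 hrs at 37C and 5% CO2, then CellTiter-Glo added after the FRET reporter read; luminescence after 30 min.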
The nature of test [10]: qHTS assay to identify small molecule agonists of the estrogen related receptor signaling pathway with the pleiotropic PPARgamma coactivator (PGC) from Tox21 10K library (AID 1224842). Note: nearly all actives have a fitted effect of over 15% in size. Put shortly:
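Luminescence from One-Glo (30 min, room temperature) measured after PGC/ERR cells had 18 h at 37 C with pinned compound (23 nL in DMSO). Cells had been seeded at 2,000 per well and pre-incubated 6 h.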

Thyrotropin receptor (Homo sapiens), sequence (P16473 whole entry, looked up): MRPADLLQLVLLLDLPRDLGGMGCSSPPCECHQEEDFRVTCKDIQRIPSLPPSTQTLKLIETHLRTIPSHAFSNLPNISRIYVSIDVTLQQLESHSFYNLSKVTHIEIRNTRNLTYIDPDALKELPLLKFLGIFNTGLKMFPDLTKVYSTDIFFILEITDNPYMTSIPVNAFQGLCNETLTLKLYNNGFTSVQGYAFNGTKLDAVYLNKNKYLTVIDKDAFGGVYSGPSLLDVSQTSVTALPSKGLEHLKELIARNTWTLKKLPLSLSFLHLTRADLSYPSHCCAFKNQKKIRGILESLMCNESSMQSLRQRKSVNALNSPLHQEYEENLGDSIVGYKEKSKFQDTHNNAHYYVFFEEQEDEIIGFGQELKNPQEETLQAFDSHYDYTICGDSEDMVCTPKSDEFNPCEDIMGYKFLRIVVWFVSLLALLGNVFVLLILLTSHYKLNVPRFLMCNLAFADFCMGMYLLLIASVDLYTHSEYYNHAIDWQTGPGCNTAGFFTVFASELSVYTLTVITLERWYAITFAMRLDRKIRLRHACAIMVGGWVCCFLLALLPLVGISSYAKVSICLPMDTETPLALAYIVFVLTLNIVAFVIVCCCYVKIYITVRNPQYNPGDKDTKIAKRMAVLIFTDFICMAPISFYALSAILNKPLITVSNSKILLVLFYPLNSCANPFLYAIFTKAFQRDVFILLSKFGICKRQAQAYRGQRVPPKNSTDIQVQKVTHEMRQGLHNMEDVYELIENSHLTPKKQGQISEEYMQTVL
Luciferin 4-monooxygenase (Photinus pyralis), sequence (P08659 whole entry, looked up): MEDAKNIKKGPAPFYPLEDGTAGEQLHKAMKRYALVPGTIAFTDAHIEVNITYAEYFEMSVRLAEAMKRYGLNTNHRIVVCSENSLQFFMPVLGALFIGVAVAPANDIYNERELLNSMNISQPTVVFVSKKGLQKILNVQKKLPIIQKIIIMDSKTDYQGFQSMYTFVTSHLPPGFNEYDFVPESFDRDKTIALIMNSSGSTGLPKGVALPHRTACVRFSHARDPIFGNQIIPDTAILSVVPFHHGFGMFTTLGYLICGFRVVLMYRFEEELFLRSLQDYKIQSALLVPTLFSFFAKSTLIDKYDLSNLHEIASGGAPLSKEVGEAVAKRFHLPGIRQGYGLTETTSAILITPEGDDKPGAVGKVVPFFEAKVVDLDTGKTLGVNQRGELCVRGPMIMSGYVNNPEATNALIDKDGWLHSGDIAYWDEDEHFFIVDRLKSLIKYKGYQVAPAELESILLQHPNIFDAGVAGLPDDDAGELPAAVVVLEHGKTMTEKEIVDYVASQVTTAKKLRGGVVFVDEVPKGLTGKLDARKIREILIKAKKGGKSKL
Nuclear receptor subfamily 1 group I member 3 (Homo sapiens), sequence (Q14994 whole entry, looked up): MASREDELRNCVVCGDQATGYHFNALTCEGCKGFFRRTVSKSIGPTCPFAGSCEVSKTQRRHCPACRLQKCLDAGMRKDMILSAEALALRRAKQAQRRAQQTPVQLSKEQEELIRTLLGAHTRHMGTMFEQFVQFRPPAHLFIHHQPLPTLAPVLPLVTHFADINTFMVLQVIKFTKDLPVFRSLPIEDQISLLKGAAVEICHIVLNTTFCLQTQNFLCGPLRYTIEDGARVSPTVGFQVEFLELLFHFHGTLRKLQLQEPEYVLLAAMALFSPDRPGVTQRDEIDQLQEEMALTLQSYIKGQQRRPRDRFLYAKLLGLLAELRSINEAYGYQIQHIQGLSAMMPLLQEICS

Regarding `NC1CCCCC1`, the Potency result in test [1], in [2], in test [3], in [4], in test [5] and in test [6] was “inactive” each time. The Potency entry in test [7] and in [9] was “inactive” in each case. In test [8], the Potency was 194 nM (active) and inactive.
For the compound `NC(CO)(CO)CO`, the Potency entry in test [1], in test [2], in test [3], in test [5], in test [6] and in test [7] was “inactive” each time. Further, the Potency result in test [8] and in test [9] was “inactive” in each case.
With `CN1CCc2cccc3c2[C@H]1Cc1ccc(O)c(O)c1-3`, the Potency was 27.6 µM (active) and 22.8 µM (active) and 26.6 µM (active) in [1]; 49.1 µM (active) and 22.8 µM (active) in test [3]; 15.5 µM (active) and 9.09 µM (active) and 15 µM (active) in test [6]; 30.9 µM (active) and 22.8 µM (active) in test [7]; 39.3 µM (active) and 16.3 µM (active) in test [9]. The Potency entry in [2], in test [5] and in test [10] was “inactive” each time.
With `CCCCNC(=O)NS(=O)(=O)c1ccc(C)cc1`, the Potency result in test [1], in test [2], in test [3], in test [7], in [10] and in test [9] was “inactive” in each case.
With `CCCCOC(=O)c1ccc(O)cc1`, the Potency result in test [1], in test [3], in test [4], in test [5], in [7] and in test [8] was “inactive” each time. Further, the Potency result in [9] was “inactive”. The Potency in test [2] is 80.7 µM (active) and 63.3 µM (active) and inactive; in [6] it was 55.1 µM (active) and 30.6 µM (active) and inactive.
For the compound `Nc1c2c(nc3ccccc13)CCCC2`, the Potency entry in test [1], in [2], in test [3], in test [4], in [6] and in [7] was “inactive” in each case. Also, the Potency entry in test [10], in test [8] and in [9] was “inactive” each time. In test [5], the Potency is 54.5 µM (active) and 43.3 µM (active) and inactive.
In the case of `Cc1cn([C@H]2C=C[C@@H](CO)O2)c(=O)[nH]c1=O`, the Potency result in [1], in test [2], in test [3], in test [4], in [5] and in [6] was “inactive” throughout. For the same compound, the Potency result in test [7], in test [8] and in test [9] was “inactive” throughout.
For `CCOC(N)=O`, the Potency result in [1], in test [2], in [3], in [7], in test [8] and in test [9] was “inactive” each time.
Consider `COc1cccc(O)c1O`, for which, in [1], the Potency is 63.5 µM (active). In addition, the Potency entry in [2], in test [3], in [5] and in test [6] was “inactive” throughout.
As to `CN(C)C(=O)Nc1ccc(Cl)c(Cl)c1`, the Potency entry in [1], in [2], in test [3], in [4], in test [5] and in [7] was “inactive” in each case. Also, the Potency entry in [10], in test [8] and in [9] was “inactive” throughout.
For the compound `Nc1ccc(S(N)(=O)=O)cc1`, the Potency entry in test [1], in test [3], in [6], in test [7], in test [8] and in test [9] was “inactive” throughout. Besides, the Potency in test [5] is 27.4 µM (active) and inactive.
Consider `O=C1O[C@H]([C@@H](O)CO)C(O)=C1O`, for which the Potency entry in test [2], in test [3], in test [4], in test [5], in test [6] and in test [7] was “inactive” in each case. Moreover, the Potency result in test [8] and in [9] was “inactive” each time.
On to `CN(C)CCOC(C)(c1ccccc1)c1ccccn1` (stereo not given), for which the Potency result in [2], in test [3], in test [4], in test [5], in test [6] and in test [7] was “inactive” in each case. For the same compound, the Potency result in [10], in [8] and in test [9] was “inactive” in each case.
With `CS(=O)(=O)OCCCCOS(C)(=O)=O`, the Potency entry in test [2], in test [3], in [4], in [7], in test [10] and in test [8] was “inactive” each time. In test [9], the Potency entry is “inactive”.
With `CCCc1cc(=O)[nH]c(=S)[nH]1`, the Potency entry in [2], in [3], in [4], in test [5], in test [6] and in test [7] was “inactive” in each case. Besides, the Potency result in [8] and in [9] was “inactive” throughout.
On to `C=CCc1ccc(O)c(OC)c1`, for which the Potency entry in test [2], in [3], in [4], in test [5], in [6] and in test [7] was “inactive” throughout. For the same compound, the Potency result in test [8] and in [9] was “inactive” throughout.
In the case of `CC(C)c1c(C(=O)Nc2ccccc2)c(-c2ccccc2)c(-c2ccc(F)cc2)n1CC[C@@H](O)C[C@@H](O)CC(=O)O`, the Potency result in test [1], in test [3], in test [5], in test [6], in test [7] and in [8] was “inactive” throughout. Besides, the Potency result in test [9] is “inactive”.
In the case of `CC1(C)O[C@@H]2C[C@H]3[C@@H]4CCC5=CC(=O)C=C[C@]5(C)[C@@]4(F)[C@@H](O)C[C@]3(C)[C@]2(C(=O)CO)O1`, the Potency entry in test [2], in test [3], in test [4], in [7], in test [10] and in [9] was “inactive” throughout.
`C[C@](N)(Cc1ccc(O)c(O)c1)C(=O)O`: the Potency entry in [1], in [3], in test [5], in test [6], in [7] and in [9] was “inactive” each time.
